High-throughput results (PubChem)
Shn3 3UTR inh: Schnurri-3 reporter inhibition in Clone20 osteoblasts; Clone20 osteoblast Shn3 3'UTR firefly luciferase, 24 h; inhibition, % at 12.5 µM; 360,000 tested, 0.52% active;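 active = mean inhibition of at least 75% with every replicate also reaching 75%; inconclusive = mean inhibition at least 75% but some replicate below; inactive = mean inhibition below 75%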;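 also: 0% = median of neutral control wells and 100% = pilot-screen positive control compound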
HIF-2a block: blocks HIF-2a reporter activity; inhibition, % at 18.8 µM; 786-0 RCC cells HIF-2a reporter, luciferase luminescence, overnight; 360,000 tested, 0.72% active;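 active = inhibition of the luminescence signal of 40% or more relative to plate controls, in a single-dose primary screen at 18.75 µM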
Peg3 prom inh: reduces Peg3 promoter-driven luciferase expression in HeLa. inhibition, % at 20 µM. HeLa PEG-Prom luciferase reporter, luminescence, overnight. 360,000 tested, 1.7% active;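 active = inhibition of at least 50% at 20 µM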
MITF TRPM1 inh: inhibitors of MITF-driven TRPM1 promoter in melanoma cells; 330,000 tested, 0.83% active; SK-MEL-5 TRPM1 promoter luciferase, 24 h; inhibition, % at 12.5 µM;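 active = mean inhibition across replicates of 60% or more, whatever share of single replicates reaches that level; inconclusive = some that reach 60%, reason not given; inactive = mean inhibition across replicates below 60%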
CF NFkB inh: blocks PAF-induced NF-kB reporter in cystic fibrosis cells. KKLEB NF-kB-GFP reporter, GFP fluorescence overnight. inhibition, % at 5 µM. 360,000 tested, 0.86% active. AID 588850;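 active = at least 50% inhibition at 5 µM, scaled per plate between neutral and stimulator controls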;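 also: PAF is a Pseudomonas aeruginosa culture filtrate used as stimulus; plate controls were PAF-stimulated DMSO wells for no effect and unstimulated DMSO wells for full effect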
KKLEB tox: CF airway cell cytotoxicity counter-screen; AID 602141; KKLEB CF airway cells viability, ATPlite luminescence, overnight; hits give low values; cells stimulated with P. aeruginosa culture filtrate; activity change (cytotoxicity), % at 5 µM; 360,000 tested, 0.36% active;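 active = corrected activity change at or below -50% at 5 µM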
Mdm2-MdmX confirm: confirmation of inhibitors of human Mdm2/MdmX interaction, set 2; inhibition, % at 8 µM; SaOS-2 split-luciferase Mdm2/MdmX complementation, luminescence; shares compounds with HIF-2a block; 740 tested, 99% active;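 active = mean inhibition of the luminescence signal across two replicates at or above 26 percent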
Target sequence (O15151 whole entry, looked up): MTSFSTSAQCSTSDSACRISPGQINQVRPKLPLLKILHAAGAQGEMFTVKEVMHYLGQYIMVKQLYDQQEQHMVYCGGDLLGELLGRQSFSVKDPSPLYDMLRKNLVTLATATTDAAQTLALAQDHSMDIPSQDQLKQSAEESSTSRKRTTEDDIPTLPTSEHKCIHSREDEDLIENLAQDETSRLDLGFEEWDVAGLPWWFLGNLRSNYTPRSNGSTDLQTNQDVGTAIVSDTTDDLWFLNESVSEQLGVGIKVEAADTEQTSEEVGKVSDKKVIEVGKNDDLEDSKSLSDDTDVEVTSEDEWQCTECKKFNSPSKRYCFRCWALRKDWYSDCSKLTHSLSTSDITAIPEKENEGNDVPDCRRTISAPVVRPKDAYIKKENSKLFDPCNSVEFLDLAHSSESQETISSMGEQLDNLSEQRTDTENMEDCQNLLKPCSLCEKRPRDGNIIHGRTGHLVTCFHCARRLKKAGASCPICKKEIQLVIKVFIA
Target sequence (Q00987 whole entry, looked up): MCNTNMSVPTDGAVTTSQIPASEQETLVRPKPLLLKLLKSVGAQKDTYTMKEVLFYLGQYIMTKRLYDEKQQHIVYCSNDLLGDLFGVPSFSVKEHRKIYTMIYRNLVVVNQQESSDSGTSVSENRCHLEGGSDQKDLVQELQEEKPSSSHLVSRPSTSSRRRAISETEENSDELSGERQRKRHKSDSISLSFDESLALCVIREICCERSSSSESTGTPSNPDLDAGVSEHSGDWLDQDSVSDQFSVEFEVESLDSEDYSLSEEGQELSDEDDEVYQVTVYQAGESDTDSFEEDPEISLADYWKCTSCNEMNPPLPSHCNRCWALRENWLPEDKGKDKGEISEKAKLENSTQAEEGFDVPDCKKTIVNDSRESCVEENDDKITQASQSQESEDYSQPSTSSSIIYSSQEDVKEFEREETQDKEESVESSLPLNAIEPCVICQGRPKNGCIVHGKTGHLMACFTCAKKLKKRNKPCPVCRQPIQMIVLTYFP
HIF-2a conf: HIF-2a inhibition, single concentration confirmation | shares compounds with HIF-2a block | AID 651580 | 786-0 RCC cells, HIF-2a luciferase reporter luminescence, overnight | 1,800 tested, 56% active | inhibition, % at 18.8 µM;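 active = mean inhibition across four replicates of at least 40 percent at the single tested concentration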
HIF-1a cs: HIF-1a inhibition counter-screen for HIF-2a hits; shares compounds with HIF-2a block; MiaPaCa-2 HIF-1a luciferase reporter, desferoxamine, overnight; inhibition, % at 18.8 µM; 1,800 tested, 72% active; AID 651589;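 active = mean inhibition of the reporter signal across four replicates at the single tested dose of 50% or more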
The depositor's hits bear a star; ? = inconclusive; nt = not tested or not shown. Rows were chosen to be rich in hits. Some 2.8% of all compounds tested hit in one or more screens of this group.

SMILES	Shn3 3UTR inh	HIF-2a block	Peg3 prom inh	MITF TRPM1 inh	CF NFkB inh	KKLEB tox	HIF-2a conf	HIF-1a cs	others
CN(C)CCCN(C(=O)c1ccc(S(=O)(=O)N(C)C)cc1)c1nc2cc3c(cc2s1)OCO3	11	-16	-12	13	-28	-16	nt	nt
O=C(NCc1cccnc1)/C(=C\c1ccc(-c2ccc(Br)cc2)o1)S(=O)(=O)c1ccccc1	96*	93*	107*	100*	86*	-56*	98*	106*	Mdm2-MdmX confirm=103*
O=C(CN1CCCc2ccccc21)N/N=C/c1c(O)ccc2ccccc12	69	-30	-23	13	5	-3	nt	nt	Mdm2-MdmX confirm=97*
C=C(C)C(=O)Nc1cccc(C2=NOC3(C2)C[C@@H](C(N)=O)N(C(=O)c2cc([N+](=O)[O-])cc([N+](=O)[O-])c2C)C3)c1 (stereo partly drawn)	16	13	-11	8	-14	6	nt	nt
Cn1cc([N+](=O)[O-])c(C(=O)Nc2nc(-c3ccc(Cl)cc3)cs2)n1	41	94*	106*	83*	89*	-95*	86*	105*
COc1ccc(/C=N\n2nnc3ccccc32)cc1	49	40*	48	38	1	-19	72*	42
O=C(/C(=C/c1ccc(Cl)cc1)c1nc2ccccc2[nH]1)c1ccccc1	?	91*	108*	84*	89*	-82*	43*	105*	Mdm2-MdmX confirm=103*
O=[N+]([O-])c1cc(S(=O)(=O)C(F)(F)F)ccc1Sc1nc2ccccc2s1	98*	56*	110*	54	10	-38	34	101*
CCCC[C@H](CN[C@@H](CNC)[C@H](C)CC)NCCC12CCC(CC1)C2	?	-7	102*	94*	-12	-1	nt	nt	Mdm2-MdmX confirm=103*
Cc1cc(C)n(-c2nc(N(c3ccccc3)c3ccccc3)nc(-n3nc(C)cc3C)n2)n1	78	-27	108*	71*	64*	-53*	nt	nt	Mdm2-MdmX confirm=103*
O=C(Nc1ccc2nc3n(c(=O)c2c1)CCCCC3)c1c(F)ccc([N+](=O)[O-])c1F	99*	88*	108*	97*	87*	-87*	98*	96*	Mdm2-MdmX confirm=103*
COC(=O)COc1ccc(S(=O)(=O)N2CCc3ccccc3C2)cc1C	-24	76*	16	2	-13	9	20	-5
Cc1ccc(Oc2c(C(N)=O)cc([N+](=O)[O-])cc2[N+](=O)[O-])cc1	93*	94*	106*	92*	85*	-95*	74*	102*	Mdm2-MdmX confirm=102*
c1cncc(CNCc2ccco2)c1	17	9	3	-1	6	4	nt	nt
CCCN(C(=O)c1cn(-c2ccccc2)nc1-c1ccc(OC)cc1)C1CCS(=O)(=O)C1 (stereo not drawn)	-13	-12	-15	5	1	11	nt	nt
Cc1cc(C(=O)CCl)c(C)n1CCc1ccc(Cl)cc1	41	48*	98*	78*	30	-30	49*	105*
CC(=O)Nc1ccc(OS(=O)(=O)c2c(C)cc(C)cc2C)cc1	13	50*	31	-9	8	-8	55*	7
Cc1ccc(C)c(-n2nnnc2Sc2nnnn2-c2ccccc2)c1	2	29	96*	21	92*	-68*	nt	nt	Mdm2-MdmX confirm=103*
CS(=O)(=O)n1nc(OC(=O)c2cc(Br)ccc2Cl)cc1N	11	22	17	0	5	1	nt	nt
COC(=O)c1cnc(SCC(=O)c2ccccc2)n1C	-28	-243	-247	-31	-4	-2	nt	nt
CC(C)(C)NC(=O)C(=O)NNC(=O)c1cccc(F)c1	-25	-105	-64	-25	-5	-3	nt	nt
CC(=O)c1ccc(S(=O)(=O)N2CCN(C(=O)CSc3ccc(C)c(C)c3)CC2)cc1	5	9	17	nt	-17	-2	nt	nt
O=C1N=C(N2CCCC2)S/C1=C\C=C\c1ccccc1	-39	-34	-85	-4	5	-3	nt	nt
S=C(NCCSCc1ccc(Cl)cc1Cl)Nc1ccccc1	-9	16	18	3	3	-10	nt	nt
C[C@@]12C(=O)OC(=O)[C@]1(C)C1CCC2O1	94*	79*	84*	80*	84*	-2	nt	nt	Mdm2-MdmX confirm=100*
SMILES	Shn3 3UTR inh	HIF-2a block	Peg3 prom inh	MITF TRPM1 inh	CF NFkB inh	KKLEB tox	HIF-2a conf	HIF-1a cs	others
CC(C)(C)c1ccc(-c2cc(N)n[nH]2)cc1	33	87*	-76	95*	3	2	95*	74*
COc1ccc2c(c1)C1(Nc3ccccc3-c3nc4ccccc4n31)C(=O)N2C (stereo not drawn)	-1	14	0	1	-2	3	nt	nt	Mdm2-MdmX confirm=94*
CCOC(=O)C1(C)CCN1C(=O)c1ccc(F)c(Cl)c1 (stereo not drawn)	2	2	-2	nt	-17	-1	nt	nt
O=C(Nc1cccc(C(=O)N2CCCCC2)c1)C1CCCCC1	-8	-17	-9	0	10	4	nt	nt
CN(C)CC(=O)Nc1ccc2c(c1)[C@H]1C[C@H](CC(=O)NCc3ccc4c(c3)OCO4)O[C@H](CO)[C@H]1O2	-16	-7	1	nt	-24	9	nt	nt
CCC1(C)Cc2c(sc3nnn(CC(=O)Nc4ccc(C)cc4)c(=O)c23)CO1 (stereo not drawn)	14	12	42	3	-6	7	nt	nt
CC(C)NC(=O)c1c(O)c2ccccc2[nH]c1=O	-25	-101	-30	-10	0	4	nt	nt	Mdm2-MdmX confirm=92*
CS(=O)(=O)c1ccc(Sc2nc3ccccc3[nH]2)c([N+](=O)[O-])c1	-1	24	-4	7	11	5	nt	nt
Cc1ccc(CNC(=O)COC(=O)CCCOc2ccc(Cl)cc2Cl)cc1	0	62*	3	19	-1	6	70*	57*
Cc1ccc(-n2ncc3c2CCCC3NC(=O)c2ccoc2)cc1C (stereo not drawn)	20	10	2	21	6	-13	nt	nt
COc1cc2oc(=O)cc(-c3ccc(-c4ccc(CO)cc4)cc3)c2c(OC)c1OC	-3	4	-18	-16	75*	-8	nt	nt	Mdm2-MdmX confirm=83*
COC(=O)[C@@]1(C)[C@H]2C(=O)N(Cc3ccccc3)C(=O)[C@H]2[C@H]2CN=C(SCc3ccc(Cl)cc3)N21	-3	11	11	1	14	1	nt	nt	Mdm2-MdmX confirm=103*
COc1cc(/C=C/C(=O)c2ccc(NS(=O)(=O)c3ccc(C)cc3)cc2)cc(OC)c1O	12	54*	65*	67*	-14	13	64*	104*
COC1=C(Nc2ccc(C)cc2)C(=O)c2ccccc2C1=O	-30	-166	-169	25	47	-21	nt	nt
